Experimental data published in PubChem BioAssay AID1273 (Columbia University Molecular Screening Center, 2008).
Out of some 130,000 compounds screened, about 1,200 (0.92%) were called active.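 Rule for the calls: active = inhibition above the mean plus 3 SD, with well images judged a real hit on visual review (cut at about 60% in these data, passing the limit was not always enough); inconclusive = inhibition over the cutoff but images rejected on review; inactive = inhibition not above the cutoff.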 Shown is part of a subset that was picked to be rich in actives.

Assay: inhibitors of insulin promoter-driven GFP, primary screen, imaging, TRM-6 cells (human fetal islet line), eGFP reporter, cell count (AID 1273;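 for normalized cell count: cells exposed to compound for 48 h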)
Conditions: at 2 µM, reporter expression induced with tamoxifen; inhibition: stronger effect = higher value; normalized cell count: measured here: cell count, toxicity

Row | Structure (SMILES) | inhibition | normalized cell count
1 | COc1ccc(N2CCN(c3ccc([N+](=O)[O-])cc3Cl)CC2)cc1 | 7.69% (inactive) | 106%
2 | CN(C)c1ccc(C=NCCc2ccc(S(N)(=O)=O)cc2)cc1 | 31.2% (inactive) | 121%
3 | O=C(CN1CCSCC1)N/N=C/c1ccc(Cl)cc1 | 35.3% (inactive) | 92.4%
4 | Cc1ccc(S(=O)(=O)Cc2cc(-c3ccc(Cl)cc3)no2)cc1 | 25% (inactive) | 128%
5 | CCOC(=O)c1cc2ccccc2nc1C | 57.1% (inactive) | 47.1%
6 | O=C1c2ccccc2C(=O)N1CCC(O)C[N+](=O)[O-] (centres undefined) | -17.6% (inactive) | 90.3%
7 | COc1cccc(NC(=O)CS(=O)(=O)c2cn(CC(=O)N3CCOCC3)c3ccccc23)c1 | -16.7% (inactive) | 88.8%
8 | CN(C)CCNC(CC(=O)Nc1ccc(Cl)c(Cl)c1)C(=O)O (centres undefined) | 44.2% (inactive) | 104%
9 | CCCc1nc2scc(-c3ccc(C)cc3)c2c(=O)n1N | 81.5% (active) | 78.3%
10 | O=C(CSc1nnnn1C1CCCC1)Nc1ccc2c(c1)OCCO2 | 73.3% (active) | 70.4%
11 | CN(C)/C=C(/C(=O)c1ccccc1)S(=O)(=O)c1ccc(Cl)cc1 | -23.8% (inactive) | 70.5%
12 | Cc1cccc(C)c1NC(=S)N(Cc1cccnc1)Cc1ccccc1Cl | -60% (inactive) | 73.3%
13 | Cc1cnc(NC(=O)C2CCCC2)s1 | 20.5% (inactive) | 280%
14 | CCCCc1nnc(NC(=O)CSc2nc(N)cc(=O)[nH]2)s1 | 12.5% (inactive) | 93.7%
15 | CCC(=O)c1ccc(OCC(O)Cn2nc(C)c(C(C)=O)c2C)cc1 (centres undefined) | 20% (inactive) | 57.4%
16 | O=C(CSc1nnc(-c2cccs2)n1Cc1ccco1)c1ccc2c(c1)OCO2 | 17.6% (inactive) | 96.9%
17 | O=C(Nc1ccc(F)cc1)N1CCCC(c2nc3c(nnn3Cc3ccccc3Cl)c(=O)[nH]2)C1 (centres undefined) | -42.9% (inactive) | 122%
18 | Cc1nc([N+](=O)[O-])c(NCCCO)n1Cc1ccccc1 | 50% (inactive) | 125%
19 | COC(=O)C(NS(=O)(=O)c1ccc(F)cc1)c1ccccc1 (centres undefined) | -16.3% (inactive) | 140%
20 | COc1ccc(C2CC(c3cccs3)=NN2C(=O)CSc2nncs2)cc1OC (centres undefined) | 66.7% (inactive) | 95.8%
21 | CCN(CC)Cc1c(C(=O)OC)nnn1-c1nonc1N | 72.4% (active) | 14.1%
22 | CN(CC(=O)NCCc1ccccn1)S(=O)(=O)c1ccc(Cl)cc1 | -33.3% (inactive) | 83.8%
23 | CCOC(=O)C1(Cc2ccc(Cl)cc2)CCN(C(=O)C2=NNC(=O)CC2)CC1 | -46.1% (inactive) | 93.7%
24 | Cc1onc(-c2ccccc2)c1C(=O)N1CCOCC1 | -90% (inactive) | 78.8%
25 | CCOC(=O)c1c(C)[nH]c(C2=NNC(=NC(C)COC)SC2)c1C (centres undefined) | 31.2% (inactive) | 87.8%
26 | CCOc1ccc(CCN2C(=O)c3cccnc3C2=O)cc1OCC | 68.4% (active) | 94.8%
27 | CN(C)/C=C(/C(=O)c1ccc(F)cc1)S(=O)(=O)c1ccc(F)cc1 | 50% (inactive) | 124%
